Test results as given in PubChem BioAssay (NCI).
Compounds without any hit were thinned out: in the full panel of roughly 79,000, 15% have a hit. Activity calls are given as the source filed them. Cut-off read from the data, not from the text of the source: active = growth inhibition above about 70%; inactive = the rest.

What was measured:
[1] = NCI Yeast Anticancer Drug Screen. Data for the mec2-1 strain (AID 157); settings: S. cerevisiae mec2-1 strain, active compounds read high
Summary of the method: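 Test agents were screened against the mec2-1 yeast strain, with defined DNA repair or cell cycle alteration. Growth was scored as inhibition against vehicle-only controls.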

[2] = NCI Yeast Anticancer Drug Screen. Data for the rad14 strain (AID 159);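 note: 0% = growth of vehicle-treated control cultures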; settings: S. cerevisiae rad14 strain growth inhibition, active compounds read high
Summary of the method: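 Screen for anticancer potential: a yeast strain altered in DNA damage repair is grown with compound, and reduced growth is quantified against vehicle controls.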

[3] = NCI Yeast Anticancer Drug Screen. Data for the sgs1 mgt1 strain (AID 161);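 note: 0% = growth of cultures given vehicle only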; settings: S. cerevisiae sgs1 mgt1 strain, active compounds read high
Summary of the method: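 Test agents were incubated with a DNA-repair-mutant yeast strain. Growth was then read and compared against vehicle-treated controls.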

[4] = NCI Yeast Anticancer Drug Screen. Data for the CLN2oe strain (AID 163);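 note: 0% = growth of vehicle-only control cultures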; settings: S. cerevisiae CLN2oe strain, active compounds read high
Summary of the method: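 Here, growth inhibition in a cell-cycle-altered yeast strain after compound exposure was quantified against vehicle control growth.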

[5] = NCI Yeast Anticancer Drug Screen. Data for the cln2 rad14 strain (AID 165);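 note: 0% = growth equal to vehicle treated cultures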; settings: S. cerevisiae cln2 rad14 strain, active compounds read high
Summary of the method: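 Growth of compound-exposed yeast (cln2 rad14 genotype) measured and expressed as inhibition relative to vehicle.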

[6] = NCI Yeast Anticancer Drug Screen. Data for the bub3 strain (AID 167); settings: S. cerevisiae bub3 mutant strain, active compounds read high
Summary of the method: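 Screening used yeast with an engineered genetic alteration affecting cell cycle control. Compound-exposed cultures were compared with vehicle cultures, and reduced growth was taken as inhibition.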

[7] = NCI Yeast Anticancer Drug Screen. Data for the wt2 strain (AID 169);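 note: 0% = growth of vehicle-treated yeast cultures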; settings: S. cerevisiae wt2 strain growth inhibition, active compounds read high
Summary of the method: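 Genetically defined yeast strains from a DNA-repair/cell-cycle panel were used. Compound-exposed yeast growth was measured, and the inhibition was calculated relative to vehicle treatment.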

[8] = NCI Yeast Anticancer Drug Screen. Data for the mlh1 strain (AID 171);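 note: 0% = growth of vehicle-treated control cultures of the same strain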; settings: S. cerevisiae mlh1 strain growth inhibition, active compounds read high
Summary of the method: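 Here the genetically defined yeast mutant is grown with each compound, and the extent to which its growth falls below that of vehicle-exposed cells is reported.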

[9] = NCI Yeast Anticancer Drug Screen. Data for the sgs1 strain (AID 173);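 note: 0% = growth of vehicle-only control cultures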; settings: S. cerevisiae sgs1 mutant, active compounds read high
Summary of the method: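 Relative growth inhibition, referenced to vehicle, was determined in a yeast strain with a defined alteration affecting DNA damage repair or cell cycle control after compound exposure.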

[10] = NCI Yeast Anticancer Drug Screen. Data for the mlh1 rad18 strain (AID 175); settings: S. cerevisiae mlh1 rad18 strain growth inhibition, active compounds read high
Summary of the method: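 In this whole-cell yeast screen, a strain with altered DNA damage repair is challenged with compound, and its growth is measured against matched vehicle-treated controls.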

[11] = NCI Yeast Anticancer Drug Screen. Data for the rad18 strain (AID 177); settings: S. cerevisiae rad18 mutant growth inhibition, active compounds read high
Summary of the method: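 Screen uses a yeast strain with a defined lesion in DNA damage repair; compound effect is read as loss of growth compared to untreated vehicle cultures.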

[12] = NCI Yeast Anticancer Drug Screen. Data for the rad52 strain (AID 147);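 note: 0% = growth of vehicle-treated control cultures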; settings: S. cerevisiae rad52 mutant growth inhibition, active compounds read high
Summary of the method: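 Measured: yeast growth inhibition. System: strain with a defined DNA damage repair alteration. Reference: vehicle-treated control cultures.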

[13] = NCI Yeast Anticancer Drug Screen. Data for the wt1 strain (AID 149);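 note: 0% = growth of vehicle-treated wt1 cultures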; settings: S. cerevisiae wt1 strain (SPY 50644) growth inhibition, active compounds read high
Summary of the method: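 Using yeast strain wt1, compound-induced growth inhibition was determined against vehicle-treated cultures.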

[14] = NCI Yeast Anticancer Drug Screen. Data for the mgt1 strain (AID 153); settings: S. cerevisiae mgt1 mutant growth inhibition, active compounds read high
Summary of the method: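 After exposure of the mgt1 yeast mutant to compound, growth was measured and reported as inhibition compared with vehicle controls.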

[15] = NCI Yeast Anticancer Drug Screen. Data for the rad50 strain (AID 155);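 note: 0% = growth of vehicle-only cultures of the same strain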; settings: S. cerevisiae rad50 strain growth inhibition, active compounds read high
Summary of the method: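 Relative growth inhibition (compound vs vehicle) was measured in yeast with a defined repair-gene alteration.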

[16] = NCI Yeast Anticancer Drug Screen. Data for the rad50EPP+ strain (AID 151);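 note: 0% = growth of vehicle-treated control cultures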; settings: S. cerevisiae rad50 mutant strain, active compounds read high
Summary of the method: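 One strain with a rad50 alteration (rad50EPP+) was compound-treated, its growth then compared to that of vehicle controls.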

[17] = at 5.0 µM (retest, dose inferred, filed as 0.5)
[18] = at 50.0 µM (retest, dose inferred, filed as 5.0)

Measured: growth inhibition

COc1ccc(-c2cc(-c3cc(C)cc(Cl)c3O)nc3[nH]c(=S)[nH]c(=S)c23)cc1
active: [2]; at 100.0 µM 89% | [3]; at 50.0 µM 84.8% | [4]; at 100.0 µM 87% | [5]; [18] 76% | [6]; at 50.0 µM 70.5% | [7]; at 100.0 µM 87% | [8]; at 100.0 µM 87% | [9]; at 100.0 µM 93% | [10]; [18] 86% | [10]; at 50.0 µM 87.1%
inactive: [1]; at 100.0 µM 57% | [2]; at 1.2 µM 1% | [2]; at 3.7 µM 4% | [2]; at 11.0 µM 9% | [2]; at 33.0 µM 17% | [3]; [17] -13% | [3]; [18] 68% | [4]; at 1.2 µM -2% | [4]; at 3.7 µM -2% | [4]; at 11.0 µM -3% | [4]; at 33.0 µM -5% | [5]; [17] 44% | [5]; at 50.0 µM 65.5% | [6]; at 1.2 µM 2% | [6]; at 3.7 µM 4% | [6]; [17] -20% | [6]; at 11.0 µM 0% | [6]; at 33.0 µM 1% | [6]; [18] 63% | [6]; at 100.0 µM 58% | [7]; at 1.2 µM 0% | [7]; at 3.7 µM -4% | [7]; at 11.0 µM -4% | [7]; at 33.0 µM 6% | [8]; at 1.2 µM -1% | [8]; at 3.7 µM -2% | [8]; at 11.0 µM 0% | [8]; at 33.0 µM 10% | [9]; at 1.2 µM 1% | [9]; at 3.7 µM -2% | [9]; at 11.0 µM -1% | [9]; at 33.0 µM 16% | [10]; [17] -31% | [11]; at 1.2 µM 0% | [11]; at 3.7 µM -2% | [11]; at 11.0 µM -16% | [11]; at 33.0 µM 8% | [11]; at 100.0 µM 61%

CC1=NN(C(=O)c2ccccc2O)C(=O)/C1=C/c1ccco1
inactive: [12]; at 1.2 µM 1% | [12]; at 3.7 µM 16% | [13]; at 1.2 µM 21% | [13]; at 3.7 µM 30% | [14]; at 1.2 µM -5% | [14]; at 3.7 µM 27% | [14]; at 11.0 µM 65% | [15]; at 1.2 µM -3% | [15]; at 3.7 µM 17% | [15]; [17] 11% | [15]; at 11.0 µM 64% | [1]; at 1.2 µM -4% | [1]; at 3.7 µM 2% | [1]; [17] 19% | [2]; at 1.2 µM -1% | [2]; at 3.7 µM 15% | [2]; at 11.0 µM 69% | [3]; [17] 2% | [4]; at 1.2 µM 6% | [4]; at 3.7 µM 7% | [5]; [17] 28% | [6]; at 1.2 µM 40% | [6]; at 3.7 µM 52% | [6]; [17] 43% | [7]; at 1.2 µM 11% | [7]; at 3.7 µM 31% | [8]; at 1.2 µM 12% | [8]; at 3.7 µM 32% | [10]; [17] 27% | [11]; at 1.2 µM 0% | [11]; at 3.7 µM 17% | [11]; at 11.0 µM 48%
active: [12]; at 11.0 µM 76% | [12]; at 33.0 µM 92% | [12]; at 100.0 µM 96% | [13]; at 11.0 µM 70% | [13]; at 33.0 µM 90% | [13]; at 100.0 µM 95% | [14]; at 33.0 µM 88% | [14]; at 100.0 µM 96% | [15]; at 33.0 µM 89% | [15]; [18] 89% | [15]; at 50.0 µM 87.5% | [15]; at 100.0 µM 95% | [1]; at 11.0 µM 75% | [1]; at 33.0 µM 91% | [1]; [18] 93% | [1]; at 50.0 µM 87.2% | [1]; at 100.0 µM 96% | [2]; at 33.0 µM 89% | [2]; at 100.0 µM 96% | [3]; [18] 90% | [3]; at 50.0 µM 87.3% | [4]; at 11.0 µM 81% | [4]; at 33.0 µM 91% | [4]; at 100.0 µM 95% | [5]; [18] 90% | [5]; at 50.0 µM 83.5% | [6]; at 11.0 µM 91% | [6]; at 33.0 µM 95% | [6]; [18] 94% | [6]; at 50.0 µM 87% | [6]; at 100.0 µM 97% | [7]; at 11.0 µM 80% | [7]; at 33.0 µM 92% | [7]; at 100.0 µM 96% | [8]; at 11.0 µM 71% | [8]; at 33.0 µM 89% | [8]; at 100.0 µM 96% | [10]; [18] 94% | [10]; at 50.0 µM 82.5% | [11]; at 33.0 µM 86% | [11]; at 100.0 µM 94%

CC(C(=O)N1C(=O)N(C(=O)C(C)C(O)c2ccccc2)C2CCCCC21)C(O)c1ccccc1 (centres undefined)
active: [15]; at 50.0 µM 97.1% | [1]; at 50.0 µM 97.2% | [3]; at 50.0 µM 97.5% | [5]; [17] 87% | [5]; at 50.0 µM 96.5% | [6]; at 50.0 µM 97.8% | [10]; at 50.0 µM 97.2%
inactive: [12]; at 1.2 µM 5% | [12]; at 3.7 µM 8% | [12]; at 11.0 µM 11% | [12]; at 33.0 µM 11% | [12]; at 100.0 µM 19% | [16]; at 1.2 µM 0% | [16]; at 3.7 µM -3% | [16]; at 11.0 µM 0% | [16]; at 33.0 µM 2% | [16]; at 100.0 µM 3% | [14]; at 1.2 µM -4% | [14]; at 3.7 µM 0% | [14]; at 11.0 µM 1% | [14]; at 33.0 µM 1% | [14]; at 100.0 µM 29% | [15]; at 1.2 µM 0% | [15]; at 3.7 µM -9% | [15]; [17] -5% | [15]; at 11.0 µM -7% | [15]; at 33.0 µM 16% | [15]; [18] 8% | [15]; at 100.0 µM 20% | [1]; at 1.2 µM 3% | [1]; at 3.7 µM 1% | [1]; [17] -7% | [1]; at 11.0 µM 2% | [1]; at 33.0 µM 14% | [1]; [18] -2% | [1]; at 100.0 µM 24% | [2]; at 1.2 µM 2% | [2]; at 3.7 µM 1% | [2]; at 11.0 µM 4% | [2]; at 33.0 µM 9% | [2]; at 100.0 µM 20% | [3]; [17] -7% | [3]; [18] 11% | [4]; at 1.2 µM 1% | [4]; at 3.7 µM -2% | [4]; at 11.0 µM 4% | [4]; at 33.0 µM 11% | [4]; at 100.0 µM 15% | [5]; [18] 14% | [6]; at 1.2 µM -2% | [6]; at 3.7 µM -1% | [6]; [17] -13% | [6]; at 11.0 µM -2% | [6]; at 33.0 µM 1% | [6]; [18] -9% | [6]; at 100.0 µM 4% | [7]; at 1.2 µM -2% | [7]; at 3.7 µM -1% | [7]; at 11.0 µM 1% | [7]; at 33.0 µM 7% | [7]; at 100.0 µM 29% | [8]; at 1.2 µM 0% | [8]; at 3.7 µM 0% | [8]; at 11.0 µM 1% | [8]; at 33.0 µM 11% | [8]; at 100.0 µM 26% | [9]; at 1.2 µM 2% | [9]; at 3.7 µM 2% | [9]; at 11.0 µM 0% | [9]; at 33.0 µM 23% | [9]; at 100.0 µM 46% | [10]; [17] 2% | [10]; [18] 1% | [11]; at 1.2 µM 2% | [11]; at 3.7 µM 4% | [11]; at 11.0 µM 5% | [11]; at 33.0 µM 20% | [11]; at 100.0 µM 27%
